# Read-outs that look alike come from different tables or passages of the source.
# Key:
# Parameters in all cases: species or system human, MV4-11 + K-562 + COLO205 + SK-N-BE2 + OVCAR-8
# ADRBK1 = conditions: read-out: apparent Kd, n = 1
# AKT2 = conditions: read-out: apparent Kd, n = 1
# EIF2AK1 = conditions: read-out: apparent Kd; compound concentrations:100 nM and 1000 nM (sheet 'Samples'); n = 1
# GSK3A = conditions: read-out: apparent Kd; compound concentrations:100 nM and 1000 nM (sheet 'Samples'); n = 1
# GSK3B = conditions: read-out: apparent Kd; compound concentrations:100 nM and 1000 nM (sheet 'Samples'); n = 1
# PIM2 = conditions: read-out: apparent Kd; compound concentrations:100 nM and 1000 nM (sheet 'Samples'); n = 1
# PRKAG1 = conditions: read-out: apparent Kd; compound concentrations:100 nM and 1000 nM (sheet 'Samples'); n = 1
# TAOK1 = conditions: read-out: apparent Kd; compound concentrations:100 nM and 1000 nM (sheet 'Samples'); n = 1
# AKT1 = conditions: read-out: apparent Kd; compound concentrations:100 nM and 1000 nM (sheet 'Samples'); n = 1
# AKT3 = conditions: read-out: apparent Kd, n = 1
# DDX3X;DDX3Y = conditions: read-out: apparent Kd; compound concentrations:100 nM and 1000 nM (sheet 'Samples'); n = 1
# RIOK2 = conditions: read-out: apparent Kd; compound concentrations:100 nM and 1000 nM (sheet 'Samples'); n = 1
# FLT3 = conditions: read-out: apparent Kd; compound concentrations: 100 nM and 1000 nM (sheet 'Samples'), CATDS: 0.11498835622255001; n = 1
# FRK = conditions: read-out: apparent Kd; compound concentrations: 100 nM and 1000 nM (sheet 'Samples'), CATDS: 9.2307505689948E-2; n = 1
# MAP2K5 = conditions: read-out: apparent Kd; compound concentrations: 100 nM and 1000 nM (sheet 'Samples'), CATDS: 0.380124521697633; n = 1
# PDGFRB = conditions: read-out: apparent Kd; compound concentrations: 100 nM and 1000 nM (sheet 'Samples'), CATDS: 7.8407173450410803E-2; n = 1
# PRKCZ = conditions: read-out: apparent Kd; compound concentrations: 100 nM and 1000 nM (sheet 'Samples'), CATDS: 7.7148514104913996E-2; n = 1
# PTK6 = conditions: read-out: apparent Kd; compound concentrations: 100 nM and 1000 nM (sheet 'Samples'), CATDS: 7.5013295148623801E-2; n = 1
# RIPK2 = conditions: read-out: apparent Kd; compound concentrations: 100 nM and 1000 nM (sheet 'Samples'), CATDS: 9.6327273582125797E-2; n = 1
# RIPK3 = conditions: read-out: apparent Kd, compound concentrations: 100 nM and 1000 nM (sheet 'Samples'), n = 1
# ZAK = conditions: read-out: apparent Kd; compound concentrations: 100 nM and 1000 nM (sheet 'Samples'), CATDS: 7.8640349215909094E-2; n = 1
# AGK = conditions: read-out: apparent Kd; compound concentrations: 100 nM and 1000 nM (sheet 'Samples'), CATDS: 0.48685778986675599; n = 1
# TP53RK = conditions: read-out: apparent Kd, compound concentrations: 100 nM and 1000 nM (sheet 'Samples'), n = 1
# CDK17 = conditions: read-out: apparent Kd; compound concentrations: 100 nM and 1000 nM (sheet 'Samples'), CATDS: 8.1529480800730997E-2; n = 1
# CDK9 = conditions: read-out: apparent Kd; compound concentrations: 100 nM and 1000 nM (sheet 'Samples'), CATDS: 7.5399196753672404E-2; n = 1
# CSNK1A1 = conditions: read-out: apparent Kd; compound concentrations: 100 nM and 1000 nM (sheet 'Samples'), CATDS: 8.2829529423840004E-2; n = 1
# HCK = conditions: read-out: apparent Kd; compound concentrations: 100 nM and 1000 nM (sheet 'Samples'), CATDS: 0.17397087448623899; n = 1
# ILK = conditions: read-out: apparent Kd; compound concentrations: 100 nM and 1000 nM (sheet 'Samples'), CATDS: 8.7046948596417206E-2; n = 1
# MAP2K1 = conditions: read-out: apparent Kd; compound concentrations: 100 nM and 1000 nM (sheet 'Samples'), CATDS: 8.98649962952279E-2; n = 1
# NQO1 = conditions: read-out: apparent Kd; compound concentrations: 100 nM and 1000 nM (sheet 'Samples'), CATDS: 9.3069785012321701E-2; n = 1
# [1] = compound concentrations:100 nM and 1000 nM (sheet 'Samples')
compound,measurement,setting,value
O=C(Nc1n[nH]c2nc(-c3ccc(O)cc3)c(Br)cc12)C1CC1 [SB-725317],potency estimated from few doses,ADRBK1; [1],1.95 µM
same,potency estimated from few doses,AKT2; [1],2.42 µM
same,potency estimated from few doses,EIF2AK1,0.517 µM
same,potency estimated from few doses,GSK3A,0.0129 µM
same,potency estimated from few doses,GSK3B,0.0431 µM
same,potency estimated from few doses,PIM2,0.768 µM
same,potency estimated from few doses,PRKAG1,1.61 µM
same,potency estimated from few doses,TAOK1,1.84 µM
COc1cccc(C2=C(Nc3cccc(O)c3)C(=O)NC2=O)c1 [SB-390771],potency estimated from few doses,AKT1,2.06 µM
same,potency estimated from few doses,AKT3; [1],1.93 µM
same,potency estimated from few doses,DDX3X;DDX3Y,2.11 µM
same,potency estimated from few doses,RIOK2,2.46 µM
CNC(=O)c1ccc2c(c1)ncn2-c1ccc(CC(=O)OC(C)(C)C)cc1 [GSK840],potency estimated from few doses,"ADRBK1; compound concentrations: 100 nM and 1000 nM (sheet 'Samples'), CATDS: 7.1088636568514996E-2",2.02 µM
same,potency estimated from few doses,FLT3,0.469 µM
same,potency estimated from few doses,FRK,0.857 µM
same,potency estimated from few doses,MAP2K5,0.0121 µM
same,potency estimated from few doses,PDGFRB,1.42 µM
same,potency estimated from few doses,PRKCZ,1.5 µM
same,potency estimated from few doses,PTK6,1.65 µM
same,potency estimated from few doses,RIPK2,0.759 µM
same,potency estimated from few doses,RIPK3; CATDS: 0.614198823590974,0.00467 µM
same,potency estimated from few doses,ZAK,1.4 µM
COC[C@@H](C)N[C@H]1CC[C@H](Nc2cc(-c3cccc(NCC4(C#N)CCOCC4)n3)c(Cl)cn2)CC1 [NVP-2],potency estimated from few doses,AGK,2.37 µM
same,potency estimated from few doses,TP53RK; CATDS: 0.51387141429952199,2.13 µM
Cl.N#CCc1ccc(Nc2nccc(Nc3ccc(Oc4ccccc4)cc3)n2)cc1 [GW639905A],potency estimated from few doses,"AKT2; compound concentrations: 100 nM and 1000 nM (sheet 'Samples'), CATDS: 8.2827110731653497E-2",1.92 µM
same,potency estimated from few doses,"AKT3; compound concentrations: 100 nM and 1000 nM (sheet 'Samples'), CATDS: 0.118826721397903",0.954 µM
same,potency estimated from few doses,CDK17,1.99 µM
same,potency estimated from few doses,CDK9,2.42 µM
same,potency estimated from few doses,CSNK1A1,1.92 µM
same,potency estimated from few doses,HCK,0.532 µM
same,potency estimated from few doses,ILK,1.72 µM
same,potency estimated from few doses,MAP2K1,1.61 µM
same,potency estimated from few doses,NQO1,1.5 µM
same,potency estimated from few doses,RIPK3; CATDS: 8.3707794531398802E-2,1.88 µM
same,potency estimated from few doses,TP53RK; CATDS: 8.4353152889517405E-2,1.85 µM
